M1 ag parental = M1 agonist counterscreen hit in parental CHO-K1 cells. Fluo-8 calcium fluorescence; scaled to maximal ATP response, vehicle zero. activation, % at 3 µM. actives 0.48% (n = 360,000). AID 602248; in the data active = activation above about 15%;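 also: untransfected CHO-K1 host cells lacking M1 receptor as counterscreen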
M1 PAM parental = M1 PAM counterscreen hit in parental CHO-K1 cells; ATP EC20, Fluo-8 calcium fluorescence; 0% at ATP EC20, 100% at ATP max; activation, % at 3 µM; actives 0.02% (n = 360,000); AID 602247;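 active = activation above the run cutoff, the mean activation of all test compounds plus 3 SD, cut at about 40% in these data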;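 also: peak over basal fluorescence ratio in a 140 s read after ATP addition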
CHRM1 agonist = agonists of human M1 muscarinic receptor. actives 0.33% (n = 360,000). CHO-K1 hM1, Fluo-8 calcium fluorescence, agonist mode; 0% DMSO, 100% acetylcholine EC100. P11229. AID 588814. activation, % at 3 µM;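 active = activation above the run's mean compound activation plus 3 SD, cut at about 16% in these data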;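 also: peak over basal fluorescence ratio within a 140 s kinetic read after compound addition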
Target sequence (P11229 whole entry, looked up): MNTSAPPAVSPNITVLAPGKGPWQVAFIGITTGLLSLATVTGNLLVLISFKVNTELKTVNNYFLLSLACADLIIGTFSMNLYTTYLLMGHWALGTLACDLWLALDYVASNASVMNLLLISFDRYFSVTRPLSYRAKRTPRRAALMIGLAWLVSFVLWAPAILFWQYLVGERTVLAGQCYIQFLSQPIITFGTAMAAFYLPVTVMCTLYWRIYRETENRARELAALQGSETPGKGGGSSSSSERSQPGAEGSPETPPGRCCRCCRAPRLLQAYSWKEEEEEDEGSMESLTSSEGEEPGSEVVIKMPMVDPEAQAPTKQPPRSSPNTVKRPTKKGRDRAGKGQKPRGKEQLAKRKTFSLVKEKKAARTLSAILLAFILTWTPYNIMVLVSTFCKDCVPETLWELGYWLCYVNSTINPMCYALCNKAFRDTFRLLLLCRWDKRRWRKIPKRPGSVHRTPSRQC
CHRM1 antagonist = antagonists of human M1 muscarinic receptor; P11229; CHO-K1 hM1, Fluo-8 calcium fluorescence, ACh EC80 antagonist; inhibition, % at 3 µM; AID 588852; actives 1.3% (n = 360,000);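 active = percent inhibition above its own plate's cutoff, namely the mean of that plate's compound wells plus 3 SD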;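 also: peak over basal fluorescence ratio during 140 s after agonist addition; 0% = ACh EC80 plus DMSO and 100% = DMSO alone without agonist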
M1 PAM = positive allosteric modulators of human M1 muscarinic receptor; actives 0.088% (n = 360,000); P11229; AID 588819; activation, % at 3 µM; CHO-K1 hM1, Fluo-8 calcium fluorescence, ACh EC20; 0% = ACh EC20, 100% = maximal ACh; in the data active = activation above about 19%, passing the limit was not always enough
CHO-K1 Ca antag = nonselective inhibitor or artifact in parental CHO-K1 cells; ATP-induced calcium, Fluo-8 fluorescence; inhibition, % at 3 µM; actives 0.6% (n = 360,000); AID 602250;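 active = inhibition above a per-plate cutoff, the plate's mean sample inhibition plus 3 SD, cut at about 24% in these data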;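 also: 0% = DMSO plus EC80 ATP and 100% = DMSO alone without ATP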
An asterisk follows results filed as active; ! = a repeat was not active. An excerpt weighted towards active compounds, which were near 2.4% of everything screened.

SMILES	M1 ag parental	M1 PAM parental	CHRM1 agonist	CHRM1 antagonist	M1 PAM	CHO-K1 Ca antag
CCC(C)NCCOCCOc1ccc(Cl)cc1Br (centres undefined)	1	-9	-7	42*	-22	16
COc1cc(-c2cc(C(=O)Nc3ccccc3N3CCOCC3)c3ccccc3n2)cc(OC)c1OC	3	-12	-1	14	-14	15
CCOC(=O)C1=C[C@@H](C(C)C)N(S(=O)(=O)c2ccc([N+](=O)[O-])cc2)[C@H]1c1ccccc1	3	-8	-6	58*	-22	16
Cc1noc(C(=O)Nc2ccc(F)c(Cl)c2)c1Cl	3	1	-7	83*	-30	-20
Cc1ccc(NC(=O)COc2cccc(Oc3ccccc3)c2)cc1S(=O)(=O)N1CCOCC1	5	-13	-2	10	-6	4
COc1ccc2c(c1)c(C(C)=O)c(C)n2C	19*	14	4	-5	7	3
Cc1ccccc1C(=O)NCC(=O)N1CCN(C/C=C/c2ccccc2)CC1	1	-14	23*	33*	-18	-7
Cc1ccc(S(=O)(=O)N2CCOC2CNC(=O)C(=O)NCCCN2CCOCC2)cc1 (centres undefined)	0	-15	-1	-29	23*	-5
COc1ccc(-c2sc3cc4c(cc3c2-c2ccc(OCCN3CCCCC3)cc2)OCO4)cc1	1	10	-4	-4	1	-6
CCCOc1ccc(C(=O)NNC(=S)NC(=O)c2cc(-c3ccc(Cl)cc3)nc3ccccc23)cc1	0	3	-2	4	4	13
CCOC(=O)N1CCC(N2CCCC(C(=O)c3cccc(OC)c3)C2)CC1 (centres undefined)	1	0	-7	54*	-21	-5
CC(Nc1ncnc2ccccc12)c1ccccc1 (centres undefined)	11	12	-2	27*	-7	24*
CCc1cc(C(=O)Nc2cc(Cl)ccc2N2CCN(C)CC2)sc1C	0	-20	0	-11	11	28*
Cc1ccc(S(=O)(=O)CCC(=O)NCCN2C(=O)S/C(=C\c3ccccc3)C2=O)cc1	19*	0	1	17	-14	13
CN(C)S(=O)(=O)c1cccc(NC(=S)N(CCC#N)Cc2cccnc2)c1	0	20	-6	-10	7	-7
CCOC(=O)Nc1ccc2c(CNC(C)c3ccccc3OC)cc(=O)oc2c1 (centres undefined)	0	8	-2	-18	12	-11
O=C(Nc1cccc(Cl)c1)O/N=C\c1ccncc1	2	-3	2	-6	-6	-4
COc1ccc(Br)c(Cn2c(C)c(C(=O)NCc3cccc([N+](=O)[O-])c3)sc2=O)c1	1	2	-10	89*	-31	15
CC(NC1CCN(Cc2ccccc2)CC1)c1ccc(F)cc1 (centres undefined)	1	5	-10	34*	-20	-5
CCCC(O)(c1ccc(Cl)cc1)C(CN1CCOCC1)c1ccccc1 (centres undefined)	0	0	-8	61*	-21	0
Cc1ccc(OCC(=O)N/N=C2/SCC(=O)N2Cc2ccccc2)cc1	0	-15	-2	-6	1	25*
C=CCN1CCN(c2ccncc2S(=O)(=O)N2CCCCC2)CC1	0	5	-7	31*	-18	4
Cn1c(=S)ccc2ccccc21	1	22	-9	-8	13	-12
COc1ccccc1C(CNC(=O)C(C)(C)Oc1ccc(Cl)cc1)N1CCCC1 (centres undefined)	1	-2	-8	89*	-27	12
CCOC(=O)Nc1ccc2c(c1)N(C(=O)CN(CC)CC)c1ccccc1C=C2	0	0	-15	72*	-35	-5
CCOC(=O)C1CCCN(C(=S)Nc2ccc(S(=O)(=O)N3CCOCC3)cc2)C1 (centres undefined)	1	6	63*	54*	-30	-10
O=C(c1cccc(C(F)(F)F)c1)C1CCCN(Cc2cccn2-c2ncccn2)C1 (centres undefined)	3	34	-11	13	-28	-9
Cc1nc(C(F)(F)F)ccc1C(=O)N1CCCC(C(=O)O)CC1 (centres undefined)	0	4	-1	-8	5	-10

Compound activity from PubChem BioAssay.
